ClpP mod: qHTS Assay for Activators of ClpP | 340,000 tested, 1.9% active | AID 651965, 2013 | Potency, µM (highest dose often 57.5 µM), inactives show at the top dose activity change, negative = active | purified B. subtilis ClpP, FRET peptide cleavage, 20 min; active = well fitted falling curve with a large enough effect; inconclusive = small, poorly fitted or top-dose-only effect; inactive = no such curve, though single readings can be large or run the other way; also: potency is read from the fitted curve at half-maximal effect; the source files actives as falling curves though it sought activators and does not explain the sign; nearly all actives have a fitted effect of over 65% in size
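Purified B. subtilis ClpP, 10 microg/mL final in Tris/HCl pH8 with KCl, BSA, glycerol and Tween-20, cleaved an Abz/nitrotyrosine-quenched decapeptide. Fluorescence (ex 320, em 430) was read at 0 and 20 min at room temperature. Delta was normalized to 5.8 microM ADEP and DMSO/no-enzyme controls.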
Chronic BCR inh: blocks chronic active B-cell receptor signaling | Potency, µM (top dose mostly 46.1 µM), for inactives: top-dose activity change, negative = inhibition, usual class: inhibitors | AID 493014 | 340,000 tested, 0.05% active | ABC-DLBCL IkBa-CBG/CBR reporter, luminescence ratio, 4 h; active = well fitted inhibition curve with a large enough effect in the signal ratio, with a control signal flat, not every such curve was filed as active; inconclusive = small, poorly fitted or top-dose-only effect, or effect the other way, or a change in a side signal; the % refers to the signal ratio;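 also: potency is read from the fitted curve at half-maximal effect; plate controls were basal doxycycline-induced cells for no effect and cells given 10 µM MG132 for full effect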
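TMD8 human ABC-DLBCL cells with doxycycline-inducible IκBα–green luciferase fusion and unfused red luciferase, in 0.5% FBS medium; compounds up to 46 uM, 4 h at 37C. Green/red luminescence ratio, filter-overlap corrected, fitted to concentration-response curves.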
KCNH2 3.1 block: blocks the human KCNH2 3.1 channel isoform. U2OS KCNH2 3.1, thallium flux FluxOr; active compounds read low. activity change, % (tested at about 1.8 µM). 340,000 tested, 0.95% active;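 active = maximum activity change below -70%; inconclusive = maximum activity change from -70% to -50%; inactive = maximum activity change above -50%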;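 also: thallium influx rate constant from kinetic fluorescence after stimulation buffer; % is scaled to controls: 0 for no effect and ±100 for the full control effect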
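Measured as rate of thallium-driven FluxOr signal in transduced U2OS cells carrying the 3.1 channel, read kinetically for 2 min upon stimulation; values are rate constants scaled to DMSO control wells.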
LDHA block: LDHA (human) enzyme inhibition. P00338. purified LDHA, NADH/diaphorase-resazurin fluorescence; active compounds read low. activity change, % (values are at about 110 or 230 µM). 480,000 tested, 0.15% active. AID 1347041; in the data active = activity change below about -30%; inconclusive = mostly about -25% to -30%;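 also: plate controls were DMSO wells for no effect and wells without enzyme for full effect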
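Enzyme activity of human lactate dehydrogenase 5 (2 nM; 0.06 mM NADH, 0.2 mM pyruvate, 5 min, RT) is measured via a resazurin/diaphorase fluorescence readout of residual NADH.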
hERG WT inh: KCNH2 (human, wildtype) channel inhibition; 340,000 tested, 0.37% active; AID 720551; activity change, % at 1.84 µM; U2OS, BacMam KCNH2, thallium flux FluxOr; active compounds read low; Q12809;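 active = maximum activity change below -70%; inconclusive = maximum activity change between -70% and -50%; inactive = maximum activity change above -50%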; also: % is scaled to controls: 0 for no effect and ±100 for the full control effect
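U2OS cells transduced with wild-type KCNH2 virus are loaded with FluxOr dye for 45 min, and thallium flux is measured in kinetic reads before and after stimulation buffer. Rate constants are normalized to DMSO controls.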
12-LOX inh: ALOX12 (human) lipoxygenase inhibition; P18054; purified 12hLO, xylenol orange hydroperoxide absorbance; Potency, µM (highest dose often 108 µM), inactives show top-dose activity change, negative = inhibition, actives largely listed as inhibitors; 580,000 tested, 1.1% active; AID 1671190; active = well fitted inhibition curve with a large enough effect; inconclusive = small, poorly fitted or top-dose-only effect, or another doubt; inactive = no such curve, though single readings can be large or run the other way; also: potency is read from the fitted curve at half-maximal effect; % is scaled to controls: 0 for no effect and ±100 for the full control effect
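Purified human 12hLO (150 nM final) in 25 mM Hepes, 0.01% Triton X-100, pH 7.0 was preincubated 15 min at room temperature with compound. Then 40 uM arachidonic acid was added, 30 min. Hydroperoxide was read by Fe-XO absorbance ratio 573/405 nm.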
* = called active by the depositor; ? = inconclusive; . = not tested or not shown; ! = not active in a repeat; [ ] = remark or other dose. In the library only some 3% were active in any assay of this set; here they are far more common.

SMILES | ClpP mod | Chronic BCR inh | KCNH2 3.1 block | LDHA block | hERG WT inh | 12-LOX inh
O=C(Nc1ccn(CCCN2CCN(Cc3ccc(F)cc3)CC2)c(=O)n1)OCc1ccccc1 | 1.0% | . | -27.0 | -3.3 | 6.6 | -19.3%
Cc1cccc(C2NC(=O)c3ccccc3N2)c1 (centres undefined) | 28.2µM* | . | 5.4 | -3.4 | -2.6 | 28.1%
CCCCNC(=S)N/N=C/c1cc(C)ccc1C | -2.4% | ? | -11.6 | -0.1 | 13.1 | 50.1µM*
NC(=O)c1ccccc1NC(=O)CN1CCN(Cc2ccccc2)CC1 | -0.5% | -9.5% | -76.7* | -2.4 | -35.5 | 1.8%
CC(C)CCNC(=O)c1cnn2c(C(F)(F)F)cc(-c3ccco3)nc12 | -12.1% | 17.9% | -6.3 | 18.3 | -10.3 | ?
Cc1nc2ccccc2c(C)c1C(=O)c1ccc(Cl)cc1 | . | . | . | 7.0 | . | 7.94µM*
Cc1c(-c2ccccc2)oc2c(C(=O)NC3CCN(C(C)C)CC3)cccc2c1=O | . | . | . | -1.6 | . | -12.1%
O=c1c2ccccc2sc2ccc(NCCCN3CCOCC3)cc12 | -4.0% | . | 23.6 | 5.9 | 2.9 | 14.1µM*
CCOC(=O)c1[nH]c(C)c(C(=O)OC)c1C | . | ? | 8.0 | -7.2 | 0.7 | 210.0%
Cc1ccc(NC(=O)CN(C)C(=O)C(C)OC(=O)c2ccccc2NCCO)cc1 (centres undefined) | 25.1µM* | ? | -3.9 | 0.6 | -27.7 | -2.4%
O=C(CSc1nnc(-c2cccc(S(=O)(=O)N3CCCC3)c2)o1)c1ccccc1 | . | . | . | 1.2 | . | -9.4%
CC(C)CN1C(=O)c2ccc(NC(=O)c3cccs3)cc2C1=O | 28.2µM* | 8.3% | -1.8 | -11.2 | -15.2 | 22.0%
O=C(c1cnccn1)N1CC(=O)N2[C@@H](CO)[C@H](c3ccc(Br)cc3)[C@@H]2C1 | . | . | . | . | . | 10µM*
CC1CC(C)CN(C(=O)COC(=O)c2cc3ccccc3oc2=O)C1 (centres undefined) | 35.5µM* | ? | 16.4 | -9.3 | 2.1 | -12.4%
CCCCNc1c(-c2ccc(SC(C)CC)c(OC)c2)nc2ccc(Cl)cn12 (centres undefined) | -27.1% | 1.9% | -4.9 | 5.7 | -238.1* | ?
CCCCn1nc(C(=O)Nc2cc(OC)c(OC)cc2C)c2ccccc2c1=O | . | . | . | 7.3 | . | ?
O=C(C1CC1)N1CCN(Cc2ccccc2)CC1 | . | . | 6.8 | -15.3 | -4.1 | 133.5%
CCCNC(=O)c1ccc2nc(-c3ccc(C)cc3)cc(OC)c2c1 | . | . | . | -7.0 | . | 4.1%
CCC(C)Sc1cc(-c2nc3ccc(Cl)cn3c2NC2CCCCC2)ccc1OC (centres undefined) | ? | ? | 12.3 | 4.6 | -2.5 | 39.8µM*!
O=C(O)c1nn(Cc2ccccc2)c(=O)c2ccccc12 | . | . | . | -31.9* | . | -22.7%
COCCOc1ccc(C(C)NC(=O)Cc2cccs2)cc1OC (centres undefined) | . | . | . | 3.2 | . | -45.2%
Cc1cccc(-n2ncc3c(NCc4cccnc4)ncnc32)c1 | 5.2% | 12.5% | -102.0* | -18.0 | -12.6 | 20.6%
CCn1cc(CN2CCC(n3nccc3NC(=O)c3ccccc3OC)CC2)cn1 | 3.0% | 1.1% | -41.4 | 1.7 | -1.8 | -5.0%
COc1ccc(NS(=O)(=O)c2cccc(C(=O)NNC(=O)c3ccc(Br)o3)c2)cc1 | . | ? | -2.6 | -3.4 | -6.1 | -11.0%
COc1cccc(NS(=O)(=O)c2ccc3c(c2)C2C=CCC2C(c2ccc(C(=O)O)cc2)N3)c1 (centres undefined) | 0.6% | -7.1% | -13.1 | 15.7 | -0.9 | 12.6µM*
SMILES | ClpP mod | Chronic BCR inh | KCNH2 3.1 block | LDHA block | hERG WT inh | 12-LOX inh
Cc1ccc(NC(=O)Cn2c(O)c(N=NS(=O)(=O)c3ccc(C)cc3)c3ccccc32)cc1 | -6.7% | -9.6% | -8.9 | -3.8 | 1.9 | 14.1µM*
O=C(NCc1ccccc1)c1cccc(OCC(=O)N2CCN(C(=O)c3ccco3)CC2)c1 | -1.8% | ? | -96.6* | 4.1 | 5.3 | ?
COC(=O)c1ccc(C2C(C#N)=C(N)Oc3cc(N)ccc32)cc1 (centres undefined) | . | -1.9% | 33.2 | 2.2 | 3.4 | ?
COc1ccc(-c2nn(C)c(=O)c3ccccc23)cc1NS(C)(=O)=O | -1.7% | ? | -20.2 | -1.2 | -4.5 | 0.0%
CCCCCCCCC(=O)N/N=C(\C)c1ccc(O)cc1O | 31.6µM* | -0.2% | 1.0 | -7.4 | 1.3 | 21.0%
Brc1cccc(-c2nc3c4ccccc4ccn3c2Cc2ccccc2)c1 | -21.4% | . | . | -7.9 | . | 0.1%
CCOc1ccc2c(c1)/C(=N/N1C(=O)c3ccccc3C1=O)C(=O)N2 | . | -17.4% | 7.0 | 1.2 | 5.0 | -0.5%
CC(C)CCc1c(O)nc(SCC(C)C)[nH]c1=O | 31.6µM* | ? | -11.4 | -11.2 | 1.3 | 1.4%
CCOC(=O)NC(=O)/C(C#N)=N\Nc1ccc(Cl)cc1 | -0.5% | 6.4% | -12.6 | -9.4 | -10.6 | ?
CC(C)CN1C(=O)c2ccc(NC(=O)C3CC3)cc2C1=O | -15.7% | -0.6% | 0.4 | -1.6 | -8.5 | 0.0%
CC1(C)Cc2ccccc2C(NNC(=O)c2cccnc2)=N1 | 17.8µM* | -1.5% | -1.0 | -5.4 | -5.0 | 439.3%
CCCC1=C(C(=O)OCC)C(c2ccccc2C)C(C#N)=C(N)O1 (centres undefined) | . | . | . | 16.6 | . | ?
Cc1ccccc1NC(=O)NCC1CCCO1 (centres undefined) | 28.2µM* | . | 15.8 | -1.3 | 24.5 | 458.8%
Nn1c(Cc2ccc(Br)cc2)n[nH]c1=S | . | 1.8% | 1.6 | -2.7 | -7.7 | 28.2µM*
Cc1nn2c(c1-c1ccnn1C(C)C)N(C(=O)C(C)C)CCC2 | . | . | . | . | . | 2.8%[176 µM]
COc1ccc(/C=C2\C(=O)ON=C2c2cccc([N+](=O)[O-])c2)cc1 | . | 14.4% | . | . | . | 31.6µM*
c1ccc(Nc2nc(NCC3CCCO3)c3ccccc3n2)cc1 (centres undefined) | . | ? | -16.4 | 0.0 | -5.2 | 44.7µM*
CCOc1ccc2[nH]c3c(N4CCN(C(=O)c5ccco5)CC4)ncnc3c2c1 | . | 3.3% | -14.7 | 6.3 | 3.0 | 10.7%
COC(=O)c1cc(NC(=O)c2c(Cl)nc3sccn23)cc(C(=O)OC)c1 | -2.5% | -1.0% | 9.9 | -0.3 | 5.4 | -7.5%
CCCc1ccc(-c2csc(NC(=O)c3cnc4c(c3)c(=O)n(C)c(=O)n4C)n2)cc1 | . | . | . | -8.5 | . | -6.7%
C=CCc1ccccc1OCC(O)CN1CCOCC1 (centres undefined) | . | . | -13.1 | 5.3 | 7.3 | 39.8µM*
CC(C)c1ccc(CN(C(=O)c2cc(=O)c3ccccc3o2)C2CCS(=O)(=O)C2)cc1 (centres undefined) | . | . | . | -9.7 | . | ?
COc1ccc2c(COC(=O)c3ccc(C)c(S(=O)(=O)N4CCOCC4)c3)cc(=O)oc2c1 | 25.1µM* | . | -0.5 | 1.6 | -0.7 | -18.7%

High-throughput results as filed in PubChem.
